We go through 40 compounds from PubChem BioAssay (NCATS).

Inconclusive results are not listed. Entries that show only a call come without a potency. Calls of active or inactive are those of the source. Calls follow the shape of the full dose curve.
Potency is read from the fitted curve at half-maximal effect.

Sequence of Atrial natriuretic peptide receptor 1 (Homo sapiens) (P16066 whole entry, looked up, the tested form may be a part): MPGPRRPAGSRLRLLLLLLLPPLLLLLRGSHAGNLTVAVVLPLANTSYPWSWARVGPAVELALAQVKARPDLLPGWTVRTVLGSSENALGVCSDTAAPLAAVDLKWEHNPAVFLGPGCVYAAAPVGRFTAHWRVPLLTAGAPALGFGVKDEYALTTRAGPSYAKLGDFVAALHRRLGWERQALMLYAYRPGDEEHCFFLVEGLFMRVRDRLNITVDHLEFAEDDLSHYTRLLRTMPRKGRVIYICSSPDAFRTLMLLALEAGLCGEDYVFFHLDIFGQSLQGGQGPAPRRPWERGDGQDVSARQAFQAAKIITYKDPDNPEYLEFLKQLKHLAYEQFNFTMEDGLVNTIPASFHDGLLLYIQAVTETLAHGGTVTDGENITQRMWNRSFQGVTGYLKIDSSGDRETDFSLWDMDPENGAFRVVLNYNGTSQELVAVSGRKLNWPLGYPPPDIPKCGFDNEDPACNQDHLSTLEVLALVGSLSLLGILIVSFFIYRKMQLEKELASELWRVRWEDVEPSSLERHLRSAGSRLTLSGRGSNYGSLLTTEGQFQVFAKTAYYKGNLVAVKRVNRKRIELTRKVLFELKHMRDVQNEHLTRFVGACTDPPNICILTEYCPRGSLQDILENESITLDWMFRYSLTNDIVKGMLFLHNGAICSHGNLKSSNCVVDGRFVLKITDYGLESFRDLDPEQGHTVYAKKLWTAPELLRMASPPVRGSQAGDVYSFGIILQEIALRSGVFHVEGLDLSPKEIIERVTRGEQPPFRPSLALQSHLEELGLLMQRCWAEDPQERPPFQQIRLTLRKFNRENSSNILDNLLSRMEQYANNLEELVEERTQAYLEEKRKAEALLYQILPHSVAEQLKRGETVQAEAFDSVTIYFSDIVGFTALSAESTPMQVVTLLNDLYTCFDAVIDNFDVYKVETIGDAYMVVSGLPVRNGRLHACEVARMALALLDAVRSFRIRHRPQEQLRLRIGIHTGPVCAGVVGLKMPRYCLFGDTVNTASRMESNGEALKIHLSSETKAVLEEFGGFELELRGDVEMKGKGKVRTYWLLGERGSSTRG

The experiment deals with Atrial natriuretic peptide receptor 1 (Homo sapiens) (UniProt P16066). The experiment is described as follows: Natriuretic polypeptide receptor (hNpr1) antagonism - Pilot screen (AID 1347049). The conditions noted are these: hNpr1 cells, antagonist mode cGMP read-out; series mostly up to 57.5 µM. The procedure:
In order to identify small molecular compounds that inhibit the hNpr1 receptor we developed a high-throughput assay to measure inhibition of the guanylate cyclase activity of the receptor. cGMP production was measured using a circular permutated Firefly luciferase (FLuc) enzyme functionally linked to the cGMP binding domain of human phosphodiesterase 5 (GloSensor technology pGS-40F, (Fan, F. et al. 2008). The cGMP-sensor was expressed in human embryonic kidney 293 (HEK-293) cells and FLuc activity was measured after stimulation with hNrp agonist peptide. hNrp agonists activates the receptor's associated guanylyl cyclase (GC) domain producing cGMP which then binds to the GloSensor resulting in FLuc activation, the enzymatic activity of which can be measured as bioluminescence with addition of luciferin substrate.
F. Fan, B. F. Binkowski, B. L. Butler, P. F. Stecha, M. K. Lewis, K. V. Wood, Novel genetically encoded biosensors using firefly luciferase. ACS Chem Biol 3, 346-351 (2008).
This assay was initially piloted by testing with a small diversity library of compounds with known pharmacological activity.
PROTOCOL TABLES (as described by Inglese J, Shamu CE and Guy RK. 2007)
SEQUENCE No. (e.g., 1, 2, 3, etc.); […] (e.g., Cells, Incubation, Reagent, etc.); VALUE and DESCRIPTION.
1. Cells. Seed 1500 HEK293 cGMP-sensor cells expressing hNpr1 per well in 4uL into Greiner 1536-well white/solid bottom high base, tissue culture-treated plates.
2. Incubation. Incubate plated cells at 37C in 5% CO2, 95% RH overnight.
3. Reagent. Add 1uL per well GloSensor reagent from Promega (2% final concentration) or CO2 independent media vehicle control to respective columns of Greiner 1536-well plates.
4. Incubation. Incubate plated cells at room temperature for 2 h, protect from light.
5. Compounds. Library compounds and A-71915 control added at 23 nL per well, transferred by Pin Tool.
6. Incubation. Incubate plated cells for 30 min. at room temperature, protect from light.
7. Detector. GloSensor baseline pre-read luminescence measured using CCD-based camera (Viewlux).
8. Compound. Add 1uL of hNppA peptide to 0.1 nM final concentration to stimulate hNpr1 or CO2 independent media as vehicle control.
9. Incubation. Incubate treated cells at room temperature for 20 min., protect from light.
10. Detector. GloSensor post-hNppA luminescence measured using CCD-based camera (Viewlux).
NOTES (numbers refer to Sequence numbers above)
1. HEK293 cells expressing hNpr1 and GIP/pGS-40F grown to 85-95% confluence (48-72 h) in T175 culture flasks (CO2 independent media supplemented with 10% FBS, 1% Pen/Strep antibiotics and 1 ug/mL puromycin). Trypsinize and harvest cells from T175 culture flasks and filter through 40 um cell strainer. Cells counted with Invitrogen Countess (30,000,000 - 50,000,000 cells/flask). Cells diluted to a final concentration of 375 cells/uL in CO2 independent media and a Millipore multidrop used to dispense 1500 cells per well (4uL/well) into 9 x 1536-well Greiner White/Solid bottom, high base tissue-culture treated (TC) plates and one Aurora 1536-well Black/Clear bottom, low base, TC plate (for visual inspection of cell health throughout the duration of the assay).
2. Cells incubated overnight at ambient temperature, 24 h. at 37C in 95% RH incubator protected from light, covered with metal lid with gas-exchange holes.
3. Prepare GloSensor Reagent (Promega): Reconstitute GloSensor luciferase substrate by adding 8.2mL Hepes buffer to 250mg substrate, mix well, protect from light and stored at -80C. Prepare a fresh 12% GloSensor solution in CO2 independent supplemented plating media (see above). Mix well and store at ambient temperature, protected from light. 1uL 12% GloSensor Luciferase Reagent added (2% final concentration) to respective columns of 9 x 1536-well Greiner plate with BioRaptr, 1uL CO2 independent plating media added to respective columns as vehicle control with BioRaptr.
4. […]
Turning to `COc1ccccc1N1CCN(CCCCN2C(=O)c3ccccc3C2=O)CC1`, the Potency result is “inactive”.
As for `CCCCC[C@H](CC(=O)NO)C(=O)N[C@H](C(=O)N1CCC[C@H]1CO)C(C)C`, the entry is “inactive”; as for `NC(N)=NC(N)=Nc1ccccc1`, “inactive”.
As for `O=C(O)C1CCNCC1`, the entry is “inactive”; as for `NCCCCN=C(N)N`, “inactive”; as for `Clc1nccc2c1ccc1ccccc12`, “inactive”.
With `C[C@](Cc1ccc(O)c(O)c1)(NN)C(=O)O` the entry was “inactive”; with `COc1ccc(-c2cc3ncc(C)n3c(Nc3ncccc3C(N)=O)n2)cc1OC`, “inactive”.
For `COc1ccc(NC(=O)c2ccc(-c3ccc(-c4noc(C)n4)cc3C)cc2)cc1N1CCN(C)CC1`, the Potency entry is “inactive”.
As for `O=c1[nH]c2ccccc2c2ccccc12`, the entry is “inactive”; as for `O=S(=O)(c1cccc2c(Cl)cccc12)N1CCCNCC1`, “inactive”; as for `C=CC1(C)CC(=O)C2(O)C(C)(O1)C(OC(C)=O)C(O)C1C(C)(C)CCC(O)C12C` (stereo not given), “inactive”.
With `Cn1c(=O)c2c(nc(/C=C/c3cccc(Cl)c3)n2C)n(C)c1=O` the entry was “inactive”; with `O[Si](CCCN1CCCCC1)(c1ccc(F)cc1)C1CCCCC1` (stereo not given), “inactive”; with `C=C1C[C@@]23CC[C@H]4[C@@](C)(CCC[C@@]4(C)C(=O)O)[C@@H]2CC[C@]1(O)C3`, “inactive”.
As for `O=C(N[C@@H](Cc1ccccc1)C(=O)CCl)OCc1ccccc1`, the figure is 10.7 µM (active); as for `CC(N)(C(=O)O)c1ccc(C(=O)O)cc1` (stereo not given), “inactive”.
Regarding `Nc1nc2[nH]c(=O)cnc2c(=O)[nH]1`, the Potency result is “inactive”.
As for `CNC(=O)c1cc2c(cn1)[nH]c1ccccc12`, the entry is “inactive”.
Take `CCCCOC(=O)NS(=O)(=O)c1sc(CC(C)C)cc1-c1ccc(Cn2c(CC)nc3c(C)cc(C)nc32)cc1`: the Potency result was “inactive”.
As for `C[N+](C)(C)CC=O`, the entry is “inactive”; as for `N#C/C(=C\c1ccc(O)c(O)c1)C(=O)NCCCNC(=O)/C(C#N)=C/c1ccc(O)c(O)c1`, “inactive”.
`NCCCNCCCCNCCCN`: the Potency entry was “inactive”.
As for `Nc1ncnc2c1ncn2C1CCCO1` (stereo not given), the entry is “inactive”; as for `[Li+]`, “inactive”; as for `NC(Cc1cccc(-c2ccccc2CP(=O)(O)O)c1)C(=O)O` (stereo not given), “inactive”.
As for `N[C@H](C(=O)O)[C@H]1C[C@@H]1C(=O)O`, the entry is “inactive”.
Regarding `COc1cc(CNC(=O)CCCCCCC(C)C)ccc1O`, the Potency entry is “inactive”.
With `CSC(N)=NCCC[C@H](N)C(=O)O` the entry was “inactive”; with `CCCCCCCCCCC/C=C\C(C)(C)/C=C\CCCC(=O)O`, “inactive”.
`CN1CCCC1CCOC(C)(c1ccccc1)c1ccc(Cl)cc1` (stereo not given): the Potency entry is “inactive”.
As for `N=C(N)SCCN`, the entry is “inactive”; as for `c1ccc(C2CN3CCSC3=N2)cc1` (stereo not given), “inactive”; as for `CCCCCCCC/C=C\CCCCCCCC(=O)NCCc1ccc(O)c(O)c1`, “inactive”.
In the case of `CC(=O)NCCc1c[nH]c2ccc(O)cc12`, the Potency entry is “inactive”.
With `CN1CC(O)C(O)C(O)C1CO` (stereo not given) the entry was “inactive”; with `COc1ccccc1N1CCN(CCCCNC(=O)c2ccc3ccccc3c2)CC1`, “inactive”; with `Oc1cc2c(cc1O)C(c1ccccc1)CNCC2` (stereo not given), “inactive”.
With `CCCCCCC/C=C\CCCCCCCCC(=O)O` the entry was “inactive”; with `COc1ccc(CCN(C)CCc2ccc(OC)c(OC)c2)cc1OC`, “inactive”.
